Most compounds without a hit are left out; they make up all but 1.8% or so of the library.
sdo1 growth – compounds rescuing growth of sdo1-depleted yeast, bone marrow failure model; actives 0.21% (n = 140,000); AID 817; z-score at 10 µM; S. cerevisiae sdo1-depleted JHY4D growth rescue, OD600 30 h; active compounds read high; pdr5 snq2 efflux-pump mutant strain;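 active means z-score above 3 at both the 24 hr and the 30 hr optical density reads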;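 further: z-score against mean and SD of all compound wells on the same plate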
Phagocytosis inh – inhibitors of macrophage phagocytosis; actives 0.07% (n = 110,000); inhibition, % at 5 µM; J774A.1 macrophage IgG-bead phagocytosis, imaging; AID 1029;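 active means inhibition above the mean of the plate negative controls plus 5 SD, cut at about 13% in these data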;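 further: phagocytic index as fraction of beads internalized from green versus red external bead signal; plate controls were DMSO negative control for no effect and cytochalasin-D positive control for full effect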
Measles CPE – protection of cells from measles virus. protection (pct of control), % at 4 µM. AID 841. Measles virus-infected cells, CPE protection, absorbance. actives 1.5% (n = 140,000); in the data active means protection mostly above about 24%, no sharp cut-off; inactive means mostly below about 26%
Starred values were filed as active, the others as inactive; / = no result given.

SMILES	sdo1 growth	Phagocytosis inh	Measles CPE
CCc1nnc(NS(=O)(=O)c2ccc(NC(=S)NC(=O)/C=C/c3ccccc3)cc2)s1	0.51	-10.8	62.9*
COC(=O)c1sccc1NC(=O)c1cc(-c2ccc(C)cc2C)nc2ccccc12	0.88	/	11.4
Cc1cc(Br)c(OCc2ccc(C(=O)N/N=C3\CC4CC=CC34)cc2)c(Br)c1 (configuration not stated)	-1.73	-6.6	1.6
Cc1onc(-c2ccccc2)c1-c1nc2ccccc2c(=O)o1	-1.5	/	16.2
COc1ccc(-n2nnnc2/C=C\Nc2ccccc2C(=O)c2ccccc2)cc1	-0.46	-2.3	30.6*
COc1ccc(NC(=O)CSc2nc(O)cc(=O)n2-c2ccccc2OC)cc1	1.56	-0.7	11.0
CC(C)OC(=O)c1ccc(Cn2nnc3ccccc3c2=O)cc1	-0.79	0.0	38.7*
O=C(CNC(=S)N(Cc1ccccc1)Cc1cccnc1)NC1CC1	1	-12.5	13.4
Clc1ccc2[nH]c3c(NCCCN4CCOCC4)ncnc3c2c1	0.11	0.0	44.0*
CCc1nc2ccccc2n1CCC(C)C	-0.05	-1.3	5.9
O=C1C/C(=C/NCc2ccccc2)C(=O)N1	0.56	3.8	41.0*
O=C(O)COc1ccc2occ(C(=O)c3ccccc3)c2c1	0.12	1.2	11.2
Nc1ccc(C(=O)OCC(=O)N2CCc3ccccc3C2)cc1[N+](=O)[O-]	-0.63	4.8	39.4
O=C(/C(=C(\[O-])c1ccccc1)[n+]1ccc2ccccc2c1)c1ccc(Cl)cc1	-0.49	1.0	14.1
COC(=O)CSc1ccc2nnc(-c3ccc(OC)c(OC)c3)n2n1	0.05	0.1	13.0
COc1ccc(-c2noc(CN3C(=O)c4ccccc4C3=O)n2)cc1	-0.16	-0.8	36.7*
Cc1cc(C)c2nc(SCC(=O)NCCC3=CCCCC3)cc(C)c2c1	0.49	-3.0	19.0
CC(C)CC(=O)Nc1ccc(C(=O)Cn2nc(C(=O)O)c3ccccc3c2=O)cc1	-0.31	-1.3	31.1*
COc1ccc(S(=O)(=O)N[C@@H](Cc2ccc(Cl)cc2)C(=O)N2CC[C@@]3(O)CCCC[C@H]3C2)cc1	-1.22	/	8.3
O=C(O)c1cc(-c2ccc(Cl)cc2)n[nH]1	1.03	1.9	35.4*
COCCNC(=O)CS(=O)Cc1nc(-c2ccc(OC)cc2)oc1C (configuration not stated)	0.16	0.2	11.3
O=C(CSc1nc(-c2ccccc2)c(-c2ccccc2)[nH]1)N1CCN(S(=O)(=O)c2ccccc2)CC1	-0.4	-0.3	28.1*
Cc1[nH]c2ccccc2c1Cc1nnc(SCCC#N)o1	-2.53	/	3.0
CCCCCCC(=O)NC(Nc1ccc(S(N)(=O)=O)cc1)C(Cl)(Cl)Cl (configuration not stated)	-0.22	-1.9	32.4*
CC(C)(C)C(=O)COC(=O)c1ccc(O)cc1	0.87	/	54.9*
SMILES	sdo1 growth	Phagocytosis inh	Measles CPE
COc1ccc(Br)cc1C1N2CC3(C)CN1CC(C)(C2)C3=O (configuration not stated)	1.36	-0.3	7.9
COC(=O)C1=C(C)NC=C([N+](=O)[O-])C1c1ccc(OC)cc1 (configuration not stated)	1.33	5.6	7.2
COc1ccccc1-n1c(SCC(=O)Nc2cccc3ccccc23)nc(O)cc1=O	3.28	190.4*	12.9
COc1cccc(NC(=S)NCCN2CCOCC2)c1	0.91	-6.6	5.7
O=C(CN1CCCCC1)Nc1ccc(S(=O)(=O)NC2CCCCC2)cc1	-0.3	-0.3	7.1
C/C=C/c1ccc(OCCOc2cccc3cccnc23)c(OC)c1	-1.26	-6.5	5.2
CSC1=NC(C)(C)CC2(C)Nc3ccccc3N12 (configuration not stated)	0.86	-4.6	18.2*
CSc1nnc2c3c4c(sc3c(=O)n(-c3ccccc3)n12)CC(C)(C)OC4	0.59	-1.0	26.0
Cc1ccc(S(=O)(=O)c2cc3ccccc3oc2=Nc2ccc3c(c2)OCO3)cc1	-0.78	0.8	24.8*
CC(C)(CO)NS(=O)(=O)c1ccc2c(c1)oc(=O)c1cc(S(=O)(=O)NC(C)(C)CO)ccc12	0.17	-0.3	61.3*
Nc1nnc(SCC(=O)N2CCN(c3cccc(Cl)c3)CC2)n1-c1ccccc1	0.55	/	6.1
COc1ccc(-c2nnc3ccc(SCC(=O)Nc4nc5ccc(C)cc5s4)nn23)cc1OC	2.06	-7.2	28.4*
CCOC(=O)CCN(Cc1cccs1)S(=O)(=O)c1ccc(F)cc1	-0.81	2.3	47.9*
CCn1c(SCC(=O)N2CCCc3ccccc32)nnc1-c1ccoc1C	0.12	/	26.6
CC(C)C(=O)Nc1cccc(NC(=O)CCN2C(=O)c3ccccc3S2(=O)=O)c1	1.8	-2.0	2.4
Cc1nc(Nc2ccc(S(=O)(=O)N3CCCCC3C)cc2)c2nnn(Cc3ccccc3)c2n1 (configuration not stated)	0.53	-8.4	5.1
CNC(=O)c1cc2cc(OC)ccc2oc1=O	0.41	-0.3	20.1
COc1ccc(NC(=O)CSc2nnnn2-c2ccc(OC)cc2)cc1	-0.69	-0.7	4.8
Cc1cc(NC(=O)c2cncc(Br)c2)n(-c2ccccn2)n1	-0.11	-2.2	22.6
O=C(COc1ncnc2c(Cl)cc(Cl)cc12)NCCC1=CCCCC1	-0.43	1.2	5.2
CCNC(=S)N/N=C/c1cccc(OCc2c(F)cccc2Cl)c1	-1.4	8.0	3.1
CCOCCCn1c(=S)[nH]c2cc(C(=O)NCCN(CC)CC)ccc2c1=O	1.05	-4.7	33.7*
COc1cc(NC(=O)c2ccco2)c(OC)cc1NC(=O)c1cc(OC)c(OC)c(OC)c1	0.07	-0.2	12.2
CCN(CC)c1ccc(/C=N/NC(=S)NCc2ccco2)cc1	-0.39	-2.9	11.3
C/C(=N\S(=O)(=O)c1ccc(C)cc1)Nc1cc(C(C)C)c(O)cc1C	0.02	/	/
SMILES	sdo1 growth	Phagocytosis inh	Measles CPE
Cc1cc(C)nc(NS(=O)(=O)c2ccc(N3C(=O)C4CC=C(Cl)CC4C3=O)cc2)n1 (configuration not stated)	0.66	-0.2	6.0
COCCN(C(=O)CSc1nnc(Nc2ccccc2F)s1)c1c(N)n(Cc2ccccc2)c(=O)[nH]c1=O	-0.02	-1.4	6.0
Cc1ccc(NC(=O)COc2ncnc3c(Cl)cc(Cl)cc23)cc1[N+](=O)[O-]	-1.83	-3.4	12.8
COc1ccc(NC(=O)c2ccco2)cc1N	-1.36	-0.4	2.8
CCc1ccc(NC(=O)C(C)OC(=O)c2ccc(N3CCCC3)c([N+](=O)[O-])c2)cc1 (configuration not stated)	-1.63	2.3	5.2
Cc1ccc(NC(=O)CSCC#N)cc1	1.62	-1.4	7.3
COc1ccc(N2C(=O)[C@@H]3[C@H](C2=O)[C@H]2c4ccccc4C=CN2[C@@H]3C(C)=O)cc1	-0.61	-1.2	12.2
CCCCCC(=O)NC(Nc1ccc(S(N)(=O)=O)cc1)C(Cl)(Cl)Cl (configuration not stated)	0.55	-11.8	3.2
Fc1ccc(C2=Nn3c(nnc3-c3n[nH]c4c3CCC4)SC2)cc1	-0.34	0.1	36.2*
O=C(NCc1cccnc1)c1ccccn1	-0.44	-0.4	12.8
